Test results published in PubChem BioAssay AID1159580 (chemical genetic matrix, 2015).
About 2,000 (36%) of roughly 5,500 compounds were called active. Another 18% or so got no clear call; they are omitted. Rule as the data show it: active = normalized growth mostly below about 0.91 (no sharp cut-off); inconclusive = no clear call, values can overlap the other calls; inactive = mostly above about 0.92. This is one part of the list.

Assay: chemical genetic growth profiling, strain panel (AID 1159580);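 also: tested at 20 µM; growth read once vehicle control cultures reached saturation at 30 °C; 1 = growth at the plate median or of vehicle wells; lower values mean less growth of the strain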
Conditions: growth OD

Measured: normalized growth

CN1CCC[C@H]1c1cccnc1
inactive: S. cerevisiae deletion strains, locus YJR075W, strain HOC1, active compounds read low 0.999 | S. cerevisiae deletion strains, locus YKL009W, strain mrt4, active compounds read low 0.975 | S. cerevisiae deletion strains, locus YKL068W, active compounds read low 0.983 | S. cerevisiae deletion strains, locus YKL085W, strain MDH1 (second series), active compounds read low 0.984 | S. cerevisiae deletion strains, locus YKL085W, strain MDH1, active compounds read low 0.984 | S. cerevisiae deletion strains, locus YKL160W, strain elf1, active compounds read low 1.01 | S. cerevisiae deletion strains, locus YKL190W, strain CNB1, active compounds read low 1 | S. cerevisiae deletion strains, locus YKR001C, strain vps1, active compounds read low 0.986 | S. cerevisiae deletion strains, locus YKR026C, strain gcn3, active compounds read low 1.04 | S. cerevisiae deletion strains, locus YKR091W, strain srl3, active compounds read low 1.02 | S. cerevisiae deletion strains, locus YLL001W, strain dnm1, active compounds read low 1.05 | S. cerevisiae deletion strains, locus YLL026W, active compounds read low 1.02 | S. cerevisiae deletion strains, locus YLL041C, strain sdh2, active compounds read low 1.02 | S. cerevisiae deletion strains, locus YLR027C, strain aat2, active compounds read low 1.01 | S. cerevisiae deletion strains, locus YLR039C, strain RIC1, active compounds read low 0.981 | S. cerevisiae deletion strains, locus YLR058C, strain SHM2, active compounds read low 0.987 | S. cerevisiae deletion strains, locus YLR102C, strain apc9, active compounds read low 0.995 | S. cerevisiae deletion strains, locus YLR113W, strain HOG1, active compounds read low 0.921 | S. cerevisiae deletion strains, locus YLR221C, strain rsa3, active compounds read low 1.04 | S. cerevisiae deletion strains, locus YLR258W, strain gsy2, active compounds read low 1.02 | S. cerevisiae deletion strains, locus YLR262C, strain YPT6 (second series), active compounds read low 1.04 | S. cerevisiae deletion strains, locus YLR262C, strain YPT6, active compounds read low 1.01 | S. cerevisiae deletion strains, locus YLR268W, strain sec22, active compounds read low 1 | S. cerevisiae deletion strains, locus YLR320W, strain mms22, active compounds read low 1.03 | S. cerevisiae deletion strains, locus YLR330W, strain CHS5, active compounds read low 0.987 | S. cerevisiae deletion strains, locus YLR342W, strain FKS1 (second series), active compounds read low 0.976 | S. cerevisiae deletion strains, locus YLR342W, strain FKS1, active compounds read low 1.02 | S. cerevisiae deletion strains, locus YLR357W, strain rsc2, active compounds read low 1.04 | S. cerevisiae deletion strains, locus YLR370C, strain arc18, active compounds read low 1.03 | S. cerevisiae deletion strains, locus YLR371W, strain rom2, active compounds read low 0.99 | S. cerevisiae deletion strains, locus YLR384C, strain iki3, active compounds read low 1.04 | S. cerevisiae deletion strains, locus YLR418C, strain cdc73, active compounds read low 1.02 | S. cerevisiae deletion strains, locus YML016C, strain PPZ1, active compounds read low 0.99 | S. cerevisiae deletion strains, locus YML032C, strain rad52, active compounds read low 0.999 | S. cerevisiae deletion strains, locus YML120C, strain ndi1, active compounds read low 1.03 | S. cerevisiae deletion strains, locus YML124C, strain tub3, active compounds read low 0.992 | S. cerevisiae deletion strains, locus YMR058W, strain fet3, active compounds read low 1.03 | S. cerevisiae deletion strains, locus YMR078C, strain ctf18, active compounds read low 0.979 | S. cerevisiae deletion strains, locus YMR125W, strain sto1, active compounds read low 1.05 | S. cerevisiae deletion strains, locus YMR129W, active compounds read low 1.04 | S. cerevisiae deletion strains, locus YMR205C, strain PFK2, active compounds read low 1.03 | S. cerevisiae deletion strains, locus YMR223W, strain ubp8, active compounds read low 0.978 | S. cerevisiae deletion strains, locus YMR231W, strain pep5, active compounds read low 1.03 | S. cerevisiae deletion strains, locus YMR263W, strain SAP30, active compounds read low 1.02 | S. cerevisiae deletion strains, locus YMR307W, strain GAS1, active compounds read low 0.946 | S. cerevisiae deletion strains, locus YNL067W, strain RPL9B, active compounds read low 1.02 | S. cerevisiae deletion strains, locus YNL071W, strain lat1, active compounds read low 1.04 | S. cerevisiae deletion strains, locus YNL128W, strain TEP1, active compounds read low 1.02 | S. cerevisiae deletion strains, locus YNL153C, strain GIM3, active compounds read low 1.02 | S. cerevisiae deletion strains, locus YNL183C, strain NPR1, active compounds read low 0.938 | S. cerevisiae deletion strains, locus YNL209W, strain ssb2, active compounds read low 1.03 | S. cerevisiae deletion strains, locus YNL233W, strain BNI4, active compounds read low 1.01 | S. cerevisiae deletion strains, locus YNL248C, strain rpa49, active compounds read low 1.03 | S. cerevisiae deletion strains, locus YNL250W, strain rad50, active compounds read low 0.988 | S. cerevisiae deletion strains, locus YNL271C, strain bni1, active compounds read low 0.985 | S. cerevisiae deletion strains, locus YNL298W, strain CLA4, active compounds read low 1 | S. cerevisiae deletion strains, locus YNL307C, strain MCK1, active compounds read low 1 | S. cerevisiae deletion strains, locus YNL322C, strain KRE1 (second series), active compounds read low 1.04 | S. cerevisiae deletion strains, locus YNL322C, strain KRE1, active compounds read low 0.992 | S. cerevisiae deletion strains, locus YNR049C, strain mso1, active compounds read low 1.02 | S. cerevisiae deletion strains, locus YNR052C, strain pop2, active compounds read low 0.972 | S. cerevisiae deletion strains, locus YOL006C, strain TOP1, active compounds read low 0.988 | S. cerevisiae deletion strains, locus YOL012C, strain htz1 1.12 | S. cerevisiae deletion strains, locus YOL147C, strain pex11, active compounds read low 0.996 | S. cerevisiae deletion strains, locus YOR001W, strain rrp6, active compounds read low 1.02 | S. cerevisiae deletion strains, locus YOR061W, strain CKA2, active compounds read low 0.999 | S. cerevisiae deletion strains, locus YOR069W, strain VPS5, active compounds read low 0.988 | S. cerevisiae deletion strains, locus YOR070C, strain gyp1, active compounds read low 1.02 | S. cerevisiae deletion strains, locus YOR080W, strain dia2, active compounds read low 1.03 | S. cerevisiae deletion strains, locus YOR083W, strain WHI5, active compounds read low 1.02 | S. cerevisiae deletion strains, locus YOR106W, strain vam3, active compounds read low 1.07 | S. cerevisiae deletion strains, locus YOR136W, strain idh2, active compounds read low 0.988 | S. cerevisiae deletion strains, locus YOR144C, strain elg1, active compounds read low 0.993 | S. cerevisiae deletion strains, locus YOR184W, strain ser1, active compounds read low 0.959 | S. cerevisiae deletion strains, locus YOR231W, strain MKK1, active compounds read low 0.952 | S. cerevisiae deletion strains, locus YOR265W, strain rbl2, active compounds read low 1.03 | S. cerevisiae deletion strains, locus YOR270C, strain vph1, active compounds read low 1.12 | S. cerevisiae deletion strains, locus YOR290C, strain snf2, active compounds read low 1.02 | S. cerevisiae deletion strains, locus YOR316C, strain cot1, active compounds read low 0.989 | S. cerevisiae deletion strains, locus YPL051W, strain arl3, active compounds read low 1.01 | S. cerevisiae deletion strains, locus YPL055C, strain LGE1, active compounds read low 1.04 | S. cerevisiae deletion strains, locus YPL078C, strain atp4, active compounds read low 1.03 | S. cerevisiae deletion strains, locus YPL106C, strain sse1, active compounds read low 1 | S. cerevisiae deletion strains, locus YPL240C, strain hsp82, active compounds read low 1.03 | S. cerevisiae deletion strains, locus YPL241C, strain CIN2, active compounds read low 0.996 | S. cerevisiae deletion strains, locus YPL256C, strain CLN2, active compounds read low 0.943 | S. cerevisiae deletion strains, locus YPR119W, strain clb2, active compounds read low 1 | S. cerevisiae deletion strains, locus YPR141C, strain kar3, active compounds read low 0.968 | S. cerevisiae deletion strains, locus YPR163C, strain tif3, active compounds read low 0.999 | S. cerevisiae deletion strains, locus YPR167C, strain met16, active compounds read low 0.99 | S. cerevisiae deletion strains, strain wtn01, active compounds read low 0.998 | S. cerevisiae strains, strain wild type, active compounds read low 0.999
